Data published in PubChem BioAssay (EPA / NIEHS).
Values joined by “and” are separate entries in the source; they are usually repeats but may differ in a detail not shown here. Equal entries are not always repeated. A structure can be active in one record and inactive in another. Active and inactive are the calls of the source. The calls were made as follows: active = hit-call score of the fitted dose curve at least 0.9, where 1 is the maximum; inactive = score below 0.9.

experiment: BSK_3C_VCAM1: BioMAP Diversity Plus: 3C Assay for Vascular cell adhesion molecule 1 (VCAM1) Biomarker Activity (AID 2282999); conditions: BioMAP 3C HUVEC, VCAM1 ELISA, cytokine-stimulated; actives raise or lower the signal
Description: BSK_3C is a cell-based, multiplexed-readout assay that uses umbilical vein endothelium, a human vascular primary cell, with measurements taken at 24 hours after chemical dosing in a 96-well plate.BSK_3C_VCAM1 is an assay component measured in the BSK_3C assay. It measures VCAM-1 antibody related to regulation of gene expression using ELISA technology.Data from the assay component BSK_3C_VCAM1 was analyzed into 1 assay endpoint. This assay endpoint, BSK_3C_VCAM1, was analyzed with bidirectional fitting relative to DMSO as the negative control and baseline of activity. Using a type of binding reporter, gain or loss-of-signal activity can be used to understand changes in the signaling as they relate to the gene VCAM1. Furthermore, this assay endpoint can be referred to as a primary readout, because this assay has produced multiple assay endpoints where this one serves a signaling function. To generalize the intended target to other relatable targets, this assay endpoint is annotated to the cell adhesion molecules intended target family, where the subfamily is Immunoglobulin CAM.
The levels of cell surface (or secreted, indicated by the prefix "s") biomarker endpoints were measured by ELISA. Overt cytotoxicity to cells in confluent adherent cultures (all systems other than the BT system) was assessed by measuring total protein levels using sulforhodamine B (SRB) staining in parallel cultures at the time of biomarker measurements, indicated as SRB endpoints. For proliferation assays for adherent cell types, individual cell types are cultured at sub-confluence and relative cell numbers quantified by SRB staining at time points optimized for each system (48 h: 3C and CASM3C systems; 72 h: BT and HDF3CGF systems; 96 h: SAg system). SRB was performed by staining cells with 0.1% SRB after fixation with 10% TCA and reading wells at 560 nm.Viability and proliferation of PBMC (T cells) was quantified by Alamar Blue reduction for the SAg and BT systems. For PBMC viability (referred to as PBMC Cytotoxicity within the assay endpoint names), cells were plated (75,000/well in a 96-well plate) and then chemical samples added for 1 h before addition of activators, SEB and TSST-1 (20 ng/mL final concentration each). Cells were incubated for 90 h. Then, Alamar Blue (20 uL/well) (Invitrogen, Cat DAL1100) was added for 6 h, and the plates were read with a fluorescence microplate reader at 546/580 nm (excitation/emission). For PBMC proliferation, cells were plated and activated as above but incubated for only 16 h prior to addition of Alamar Blue. Plates were read after 6 h.

Compound	AC50	outcome
Oc1ccc(Nc2ccccc2)cc1	20 µM (active)	–
O=C(O)C(F)(F)C(F)(F)C(F)(F)C(F)(F)C(F)(F)C(F)(F)C(F)(F)C(F)(F)C(F)(F)C(F)F	45.2 µM (active)	inactive
CC(C)(C)C(=O)CC(=O)C(F)(F)C(F)(F)C(F)(F)F	–	inactive
FC(F)(F)C(F)(F)C(F)(F)C(F)(F)C(F)(F)C(F)(F)CC1CO1 (stereo not given)	–	inactive
OCC(F)(F)C(F)(F)C(F)(F)C(F)(F)C(F)(F)C(F)(F)F	–	inactive
O=C(O)C(F)(OC(F)(F)C(F)(OC(F)(F)C(F)(OC(F)(F)C(F)(F)C(F)(F)F)C(F)(F)F)C(F)(F)F)C(F)(F)F (stereo not given)	–	inactive
O[Si](c1ccccc1)(c1ccccc1)c1ccccc1	–	inactive
C=C(C)C(=O)OCC(F)(F)C(F)(F)C(F)(F)C(F)(F)C(F)(F)C(F)(F)C(F)(F)F	–	inactive
O=C(O)C(F)(F)C(F)(F)C(F)(F)F	–	inactive
N=C(N)C(F)(F)C(F)(F)C(F)(F)C(F)(F)C(F)(F)C(F)(F)C(F)(F)F	24.1 µM (active) and 15 µM (active)	–
C=CC(F)(F)C(F)(F)C(F)(F)C(F)(F)C(F)(F)C(F)(F)C(F)(F)C(F)(F)F	–	inactive
O=C(O)C(F)(F)C(F)(F)C(F)(F)C(F)(F)C(F)(F)C(F)(F)C(F)(F)C(F)(F)Cl	48.7 µM (active)	–
Cc1ccc(S(=O)(=O)OCC(F)(F)C(F)(F)C(F)(F)C(F)(F)C(F)(F)C(F)F)cc1	–	inactive
O=S(=O)(OCC(F)F)C(F)(F)F	–	inactive
O=C(O)C=C(C(F)(F)F)C(F)(F)F	22.4 µM (active) and 8.91 µM (active)	–
FC(F)(I)C(F)(F)C(F)(F)C(F)(F)I	49.9 µM (active) and 48.3 µM (active) and 57.1 µM (active)	–
FC(F)(F)C(F)(F)C(F)(F)N(C(F)(F)C(F)(F)C(F)(F)F)C(F)(F)C(F)(F)C(F)(F)F	–	inactive
NC(=O)C(F)(F)C(F)(F)C(F)(F)C(F)(F)F	–	inactive
CS(C)(=O)=O	–	inactive
CC(=O)Nc1ccc(N=Nc2cc(C)ccc2O)cc1	2.69 µM (active)	–

Compound	AC50	outcome
C=C(C)C(=O)OCC(F)(F)C(F)(F)C(F)(F)F	–	inactive
OCC(F)(F)C(F)(F)C(F)(F)F	–	inactive
CCO[Si](CCC(F)(F)C(F)(F)C(F)(F)C(F)(F)C(F)(F)C(F)(F)F)(OCC)OCC	–	inactive
FC(F)(F)C(F)(F)C(F)(F)CI	–	inactive
O=S(=O)(O)C(F)(F)C(F)(F)C(F)(F)C(F)(F)C(F)(F)C(F)(F)C(F)(F)F	–	inactive
O=C(O)C(F)(F)C(F)(F)C(F)(F)C(F)(F)C(F)(F)C(F)(F)C(F)(F)C(F)(F)C(F)(F)C(F)(F)C(F)(F)C(F)(F)F	–	inactive
CCCCCCCCC(F)(F)C(F)(F)C(F)(F)C(F)(F)C(F)(F)C(F)(F)F	–	inactive
CCCCCCOC(=O)c1ccccc1O	38.1 µM (active) and 37.2 µM (active)	–
CCc1c(Br)c(Br)c(Br)c(Br)c1Br	–	inactive
CO[Si](OC)(c1ccccc1)c1ccccc1	36.7 µM (active)	–
FC(F)(Br)C(F)(F)C(F)(F)C(F)(F)C(F)(F)C(F)(F)Br	–	inactive
O=C(O)C(F)(F)C(F)(F)C(F)(F)C(F)(F)F	–	inactive
OCC(F)(F)C(F)(F)C(F)(F)C(F)(F)C(F)(F)C(F)F	–	inactive
FC1CC(F)(F)C(F)(F)C1(F)F (stereo not given)	–	inactive
OCCCC(F)(F)C(F)(F)C(F)(F)C(F)(F)C(F)(F)C(F)(F)C(F)(F)F	24.3 µM (active) and 20.5 µM (active)	–
O=S(=O)(OCCOC(F)(F)F)C(F)(F)F	–	inactive
CCc1ccc(C(c2ccc(CC)cc2)C(Cl)Cl)cc1	27.4 µM (active)	–
CCCCOCCOCCOC(=O)CCCCC(=O)OCCOCCOCCCC	–	inactive
C=CC/C=C/C/C=C/C/C=C/C	–	inactive
